From PubChem
IL1B secr inh: inhibitors of inflammasome signaling (IL-1 beta secretion) | 360,000 tested, 4.7% active | THP-1 LPS/ATP IL-1B secretion, AlphaLISA, 16 h; active compounds read low | activity change, % at 57.5 µM | AID 743279; in the data active = activity change below about -50%; inconclusive = mostly about -30% to -49%
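Secreted IL-1B measured by AlphaLISA bead assay after 16 h compound exposure of THP-1 cells; compounds (final up to 57.5 uM) added 1 h before LPS (250 ng/mL) and ATP (1.25 mM) stimulation; lower signal means less secretion.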
DT40 TDP1 CPT: DT40-hTDP1 cell growth loss with CPT | chicken DT40 Tdp1-/-;hTDP1 cells + 20 nM CPT, ATP luminescence, 48 h | Potency, µM (doses to about 46.2 µM), hits mostly inhibitors | 420,000 tested, 12% active | AID 686979; also: nearly all actives have a fitted effect of over 55% in size
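Chicken DT40 Tdp1-/- cells stably complemented with human TDP1 were seeded at 400 cells/well in medium containing 20 nM camptothecin, exposed to pin-transferred compounds, and grown at 37 °C for at least 48 hr. Viability was read as ATP luminescence.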
DT40 TDP1 no CPT: qHTS for Inhibitors of human tyrosyl-DNA phosphodiesterase 1 (TDP1): qHTS in cells in absence of CPT; DT40 Tdp1-/- hTDP1 cells, no CPT, ATP luminescence, 48 h; Potency, µM (titrated, usually from 46.2 µM), hits mostly inhibitors; 420,000 tested, 15% active; also: nearly all actives have a fitted effect of over 55% in size
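Readout: luminescence from CellTiter-Glo after 30 min in the dark at RT. Cells: DT40 Tdp1-/- with stable hTDP1, 400/well. Exposure: compounds alone, ≥48 hr, 37 °C.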
TGFb SMAD3 inh: TGF-b pathway inhibition | 410,000 tested, 1.2% active | Potency, µM (top dose mostly 46.1 µM), most hits filed as inhibitors | AID 588855 | HepG2 CAGA-GFP TGF-b/SMAD3 reporter, GFP fluorescence, 18 h; TGF-beta stimulated, 500 pg/mL final; also: nearly all actives have a fitted effect of over 65% in size
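HEPG2 CAGA-GFP cells (1000/well, DMEM with 1% FBS) were pre-incubated 2 h at 37 degrees C, given compound by pin tool, then stimulated with TGF-beta at 500 pg/mL final for 18 h before per-cell GFP fluorescence imaging.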
ASM inhibitor: blocks human secretory acid sphingomyelinase | placental ASM, HMU-PC fluorogenic substrate, 60 min | Potency, µM (top dose mostly 57.5 µM), most hits filed as inhibitors | 340,000 tested, 0.006% active | AID 504937
Target sequence (P17405 47-631 limits assumed): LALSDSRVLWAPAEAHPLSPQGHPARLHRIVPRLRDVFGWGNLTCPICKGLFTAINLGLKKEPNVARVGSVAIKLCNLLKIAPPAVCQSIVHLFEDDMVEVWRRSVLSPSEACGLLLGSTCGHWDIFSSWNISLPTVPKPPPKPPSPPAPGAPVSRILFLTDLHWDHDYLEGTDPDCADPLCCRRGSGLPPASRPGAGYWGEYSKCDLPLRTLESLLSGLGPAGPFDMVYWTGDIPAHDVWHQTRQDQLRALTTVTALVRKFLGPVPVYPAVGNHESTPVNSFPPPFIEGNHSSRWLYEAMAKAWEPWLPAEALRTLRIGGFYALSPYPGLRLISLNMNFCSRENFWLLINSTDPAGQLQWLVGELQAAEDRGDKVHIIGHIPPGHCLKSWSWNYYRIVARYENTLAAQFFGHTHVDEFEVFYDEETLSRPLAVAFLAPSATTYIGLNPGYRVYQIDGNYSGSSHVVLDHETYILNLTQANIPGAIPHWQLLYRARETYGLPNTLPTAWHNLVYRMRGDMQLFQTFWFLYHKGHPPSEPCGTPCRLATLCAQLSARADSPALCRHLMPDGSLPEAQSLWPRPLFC
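HMU-PC0 cleavage (9 uM final) by human placental ASM, 60 min at 37 °C following 10 min compound exposure at RT; stopped at pH 10, fluorescence Ex 386/Em 447 nm.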
HepG2 viability: counter-screen for TGF-b inhibitors: cytotoxicity in HepG2 cells. HepG2 CAGA-GFP viability, ATP luminescence, 18 h. Potency, µM (doses to about 46.1 µM), hits mostly cytotoxic. 410,000 tested, 0.76% active. AID 588856
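HepG2 CAGA-GFP cells (1000/well, DMEM with 1% FBS) received compound, then TGF-beta at 500 pg/mL final, and were incubated 18 hours at 37 degrees C. Viability was read by CellTiter-Glo luminescence. Media-only wells were set as complete cell-killing and DMSO as no toxicity.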
Hits are given with their value; n = inactive; u = inconclusive; x = no result shown; ! = a repeat was not active. Hits are enriched below; roughly 19% of the tested compounds scored in any of these assays. Unless noted, calls follow the shape of the dose curve; as a rule, active = well fitted curve in the direction sought with a large enough effect; inconclusive = small, poorly fitted or top-dose-only effect, or another doubt; inactive = no such curve, though single readings can be large; an effect the other way counts as inactive or inconclusive.

SMILES	IL1B secr inh	DT40 TDP1 CPT	DT40 TDP1 no CPT	TGFb SMAD3 inh	ASM inhibitor	HepG2 viability
C[N+]1(C)[C@@H]2CC[C@H]1CC(OC(=O)C(c1ccccc1)c1ccccc1)C2 (stereo partly specified)	n	u	u	n	n	n
C[C@@H]1CN([C@@H](C)CO)C(=O)CCCn2nncc2CO[C@@H]1CN(C)C(=O)Oc1ccc2ccccc2c1	n	n	u	n	x	n
CCC(=NCc1cc(OC)cc(OC)c1)c1c(O)n(C2CCCCC2)c(=O)[nH]c1=O	n	u	u	u	n	n
CCOP(=S)(OCC)Oc1ccc2c(C)c(Cl)c(=O)oc2c1	n	u	6.5µM	n	n	n
O=[As](O)(O)c1ccc(N=Nc2ccc(O)cc2)cc1	u	n	n	n	u	n
CC1=CC(=O)C2=C(C)CC(O)C3C(C)C(=O)OC3C12 (stereo unspecified)	n	n	n	n	n	n
CCCCOCCCn1c(N)c(C(=O)OCCOC)c2nc3ccccc3nc21	u	u	u	n	n	n
On1ccccc1=S	-107	0.13µM	0.0092µM	0.28µM	n	1µM
Cc1oc(-c2ccc(Cl)cc2)nc1CN1C(=O)CN=C(c2ccccc2)c2ccccc21	x	u	14.6µM	20µM	x	n
COC(=O)C1=C(c2cc3ccccc3s2)C[C@@H]2CC[C@H]1N2C(=O)N1CCOCC1	n	9.2µM	7.31µM	u	n	n
Cn1c(=O)oc2cc(S(=O)(=O)Nc3cccc(F)c3)ccc21	n	n	n	n	n	n
NC[C@@H](CC(=O)O)c1ccc(Cl)cc1	x	n	n	x	x	x
COc1ccccc1OC(C)C(=O)N1CCC(Cc2ccccc2)CC1 (stereo unspecified)	-72.4	16.4µM	u	u	n	n
CCOc1ccc(CN(CCc2ccc3c(c2)OCO3)Cc2cccc(C)c2)cc1	x	16µM	13µM	u	x	n
O=C(Nc1ccc(Br)cc1C(=O)c1ccccc1Cl)c1ccc(Br)cc1	x	n	n	n	x	n
Cc1ccc(-c2cc(C(F)(F)F)n3nc(C(=O)Nc4c(C)n(C)n(-c5ccccc5)c4=O)cc3n2)cc1	n	n	u	n	n	n
O=c1c2ccccc2nc(-c2ccc(Cl)cc2Cl)n1-c1nccs1	n	u	13µM	n	n	n
COc1ccc(S(=O)(=O)N(C)C[C@H]2OCCCC[C@@H](C)Oc3ccc(N(C)C)cc3C(=O)N([C@H](C)CO)C[C@@H]2C)cc1	n	u	23µM	n	x	n
C[C@@H]1CN([C@H](C)CO)C(=O)c2c(c3ccccc3n2C)-c2ccccc2CO[C@H]1CN(C)C(=O)c1cc(Cl)cc(Cl)c1	n	n	u	n	x	n
O=S(=O)(c1ccc(Cl)cc1)N1Cc2cc(Br)ccc2-n2nncc2C1	n	20.6µM	23.1µM	u	x	n
O=c1[nH]c(=S)n(CCC2=CCCCC2)c(O)c1C=NC1CCN(Cc2ccccc2)CC1	n	20.6µM	u	n	n	n
C=CCSc1nc2c(c(-c3ccsc3)c1C#N)CN(C)CC2	n	u	18.4µM	n	n	n
CC1C(c2cccs2)=[N+]([O-])C(C)(C(=O)c2ccc(Cl)cc2)N1O (stereo unspecified)	u	n	n	n	n	n
CC(C)[N+](C)(CCC(C(N)=O)(c1ccccc1)c1ccccc1)C(C)C	n	7.3µM!	9.2µM!	n	n	n
O=C(c1ccc(F)c([N+](=O)[O-])c1)N1CC2CC(C1)c1cccc(=O)n1C2 (stereo unspecified)	-52	n	u	n	n	n
SMILES	IL1B secr inh	DT40 TDP1 CPT	DT40 TDP1 no CPT	TGFb SMAD3 inh	ASM inhibitor	HepG2 viability
O=C(Nc1cccc(F)c1)N1CC2(CCNCC2)C1	x	8.2µM	8.2µM	x	x	x
O=C1NC(=O)N(c2ccccc2)C(=O)/C1=C/c1ccc(Sc2ccccc2)o1	-101.0	u	u	n	n	n
CCC(=NCc1ccc2c(c1)OCO2)c1c(O)n(C)c(=O)n(C)c1=O	n	u	21µM	n	n	n
CSc1nc2ccccc2c(=O)n1-c1cccnc1	n	n	n	n	n	n
CCOC(=O)c1c(C)n(Cc2ccccc2)c2ccc(O)cc12	n	n	n	17.8µM	n	n
Cc1ccc(NC(=O)CN2C(=O)CN=C(c3ccccc3)c3ccccc32)cc1	x	u	u	n	x	n
O=C(NCNC(=O)NC1C(=O)NC(=O)N1CO)NC1C(=O)NC(=O)N1CO (stereo unspecified)	n	n	n	n	n	n
CC(=O)Nc1cc(-c2ccc(C(=O)NC3CC3)cc2)cn2c(-c3ccc(F)c(Cl)c3)cnc12	n	u	15µM	u	x	n
CCOc1ccc(CN(CCc2ccc3c(c2)OCO3)Cc2cc(OC)ccc2O)cc1	x	u	18µM	u	x	n
Cc1nn(-c2ccccc2)c2c1P(=O)(O)/C(=C1\N(C)c3ccccc3C1(C)C)C=N2	u	n	n	n	n	n
Cc1ccccc1C1CC(=O)Nc2ccc3ccccc3c21 (stereo unspecified)	x	12µM	12µM	13µM	x	n
C=CCN1CCc2cccc3c2[C@H]1Cc1ccc(O)c(O)c1-3	n	16µM	18µM	u	n	n
Cc1cc(=O)oc2c1c(C)nn2-c1nn[nH]n1	n	20.6µM	u	n	n	n
COC(=O)C1=C(c2c(C)noc2C)C[C@@H]2CC[C@H]1N2C(=O)N1CCCCC1	n	n	n	n	n	n
Cc1ccc(-c2nn3c(C)nnc3c3ccccc23)cc1S(=O)(=O)NCCO	n	u	21µM!	n	n	n
Cc1ccccc1CN1C(=O)C(C)N=C(c2ccccc2)c2ccccc21 (stereo unspecified)	x	u	18µM	n	x	n
COC(=O)C1=C(c2cc3ccccc3s2)C[C@@H]2CC[C@H]1N2C(=O)N1CCCC1	n	4.61µM	x	u	n	n
CN1CCCC(C(=O)c2ccccc2)C1 (stereo unspecified)	n	n	n	n	n	n
COc1cc(OC)c(OC)cc1/C=C1\C(=O)NC(=O)N(Cc2ccccc2)C1=O	n	n	n	n	n	n
C[C@H]1CC[C@@]2(C)[C@@H](CC[C@@H]3[C@@H]2CC[C@]2(C)[C@@H](O)CC[C@@H]32)C1	u	u	u	n	n	n
O=c1[nH]c2ccccc2n1C1CCN(C(c2ccnc3ccccc23)c2nnnn2-c2ccc3c(c2)OCCO3)CC1 (stereo unspecified)	u	5.17µM	9.2µM	u	x	n
CCOP(=S)(OCC)Oc1cc(C)oc(=O)c1Cl	n	u	u	n	n	n
O=C(Nc1sc2c(c1C(=O)Nc1ccc(Cl)cc1)CCCC2)c1cccs1	x	5.8µM	3.7µM	n	x	n
C[C@@]12N[C@@H](Cc3ccccc31)c1ccccc12	n	n	n	n	n	n
COc1cc(C(=O)N2C[C@H]3C[C@@H](C2)c2cccc(=O)n2C3)cc(OC)c1OC	n	n	n	n	n	n
CN1CCc2cc3c(cc2C1O)OCO3 (stereo unspecified)	x	n	n	x	x	x
